Measurements from PubChem BioAssay (NCI).
About 83,000 compounds went through this panel and 20% of them were active in at least one assay; those are over-represented in the sample as a whole.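 Values shown are percent growth following 48 h exposure of cells in 96-well plates to a single concentration of compound; below 10 was considered active.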 Calls of active or inactive are those of the source.

Legend:
Test in all cases: NCI-60 one-dose screen, 48 h (100 = growth as untreated, 0 = no growth, -100 = all killed)
Conditions in all cases: 10 µM
SK-MEL-2 melanoma = test system: SK-MEL-2 melanoma
EKVX NSCLC = test system: EKVX NSCLC
SN12C renal = test system: SN12C renal
UO-31 renal = test system: UO-31 renal
TK-10 renal = test system: TK-10 renal
ACHN renal = test system: ACHN renal
CAKI-1 renal = test system: CAKI-1 renal
A498 renal = test system: A498 renal
CCRF-CEM leukemia = test system: CCRF-CEM leukemia
MOLT-4 leukemia = test system: MOLT-4 leukemia
SR leukemia = test system: SR leukemia
RPMI-8226 leukemia = test system: RPMI-8226 leukemia
OVCAR-8 ovarian = test system: OVCAR-8 ovarian
OVCAR-5 ovarian = test system: OVCAR-5 ovarian
OVCAR-4 ovarian = test system: OVCAR-4 ovarian
SK-OV-3 ovarian = test system: SK-OV-3 ovarian
IGROV1 ovarian = test system: IGROV1 ovarian
OVCAR-3 ovarian = test system: OVCAR-3 ovarian
HS 578T breast = test system: HS 578T breast
NCI/ADR-RES ovarian = test system: NCI/ADR-RES ovarian

Measured: growth

CCCCCCCCCCCCCC[n+]1ccc(C)cc1
inactive: SK-MEL-2 melanoma 13.2% | UO-31 renal 23.7% | ACHN renal 21.5% | CAKI-1 renal 31.7% | A498 renal 39.2% | NCI/ADR-RES ovarian 66.6%
active: EKVX NSCLC -36.2% | SN12C renal -2.55% | TK-10 renal -41.2% | CCRF-CEM leukemia -35.4% | MOLT-4 leukemia -36.6% | SR leukemia -38.2% | RPMI-8226 leukemia -29.7% | OVCAR-8 ovarian -19.1% | OVCAR-5 ovarian 3.81% | OVCAR-4 ovarian 7.84% | SK-OV-3 ovarian -24.2% | IGROV1 ovarian -79.5% | OVCAR-3 ovarian -57.2% | HS 578T breast -22.6%

COc1ccc(/C(=C/c2cc(OC)c(OC)cc2[N+](=O)[O-])C(=O)O)cc1
inactive: SK-MEL-2 melanoma 107% | EKVX NSCLC 105% | SN12C renal 104% | UO-31 renal 83% | TK-10 renal 118% | ACHN renal 108% | CAKI-1 renal 96.1% | A498 renal 105% | CCRF-CEM leukemia 98.6% | MOLT-4 leukemia 103% | SR leukemia 99.6% | RPMI-8226 leukemia 97.3% | OVCAR-8 ovarian 109% | OVCAR-5 ovarian 111% | OVCAR-4 ovarian 113% | SK-OV-3 ovarian 99.9% | IGROV1 ovarian 107% | OVCAR-3 ovarian 125% | HS 578T breast 114% | NCI/ADR-RES ovarian 110%

C#CCNCCCN1C(=O)c2ccc3c4c(ccc(c24)C1=O)C(=O)N(CCCNCC#C)C3=O
inactive: RPMI-8226 leukemia 12.5%
active: SK-MEL-2 melanoma -21.5% | EKVX NSCLC -79.3% | SN12C renal -97.7% | UO-31 renal -62.1% | TK-10 renal -11.3% | ACHN renal -33.1% | CAKI-1 renal -77.9% | A498 renal -96.2% | CCRF-CEM leukemia -0.672% | MOLT-4 leukemia -13.1% | SR leukemia -21.1% | OVCAR-8 ovarian -31.1% | OVCAR-5 ovarian -73.6% | OVCAR-4 ovarian -97.8% | SK-OV-3 ovarian -42.7% | IGROV1 ovarian -75.1% | OVCAR-3 ovarian -27.6% | HS 578T breast -22.9% | NCI/ADR-RES ovarian -32%

CC(=O)Nc1ccc2c(c1)C(N1CC3CCC(CC3)C1)c1ccccc1-2 (stereo not given)
inactive: SK-MEL-2 melanoma 96.7% | EKVX NSCLC 88.5% | SN12C renal 86.8% | UO-31 renal 66.7% | TK-10 renal 113% | ACHN renal 93% | CAKI-1 renal 70.9% | A498 renal 78.5% | CCRF-CEM leukemia 74.5% | MOLT-4 leukemia 63.5% | RPMI-8226 leukemia 52.5% | OVCAR-8 ovarian 88.3% | OVCAR-5 ovarian 95.8% | OVCAR-4 ovarian 65.9% | SK-OV-3 ovarian 91.4% | IGROV1 ovarian 92.9% | OVCAR-3 ovarian 100% | HS 578T breast 83.2% | NCI/ADR-RES ovarian 88.6%
active: SR leukemia 0.162%

O=C(N/N=C/c1ccccc1O)c1ccccc1
inactive: EKVX NSCLC 21.7% | SN12C renal 47.2% | UO-31 renal 12.2% | TK-10 renal 46% | ACHN renal 13% | A498 renal 71.4% | MOLT-4 leukemia 14.7% | SR leukemia 16.9% | OVCAR-8 ovarian 21.7% | OVCAR-5 ovarian 47% | OVCAR-4 ovarian 21.4% | SK-OV-3 ovarian 40.3% | IGROV1 ovarian 22.1% | OVCAR-3 ovarian 10.9% | HS 578T breast 82.9% | NCI/ADR-RES ovarian 13.4%
active: SK-MEL-2 melanoma -3.08% | CAKI-1 renal 7.12% | CCRF-CEM leukemia -28.1% | RPMI-8226 leukemia -30.3%

Cn1c(=O)c2[nH]c(C(O)c3ccc(Cl)cc3)nc2n(C)c1=O (stereo not given)
inactive: SK-MEL-2 melanoma 96.4% | EKVX NSCLC 98.7% | SN12C renal 89.8% | UO-31 renal 82.3% | TK-10 renal 108% | ACHN renal 103% | CAKI-1 renal 105% | A498 renal 95.1% | CCRF-CEM leukemia 99.3% | MOLT-4 leukemia 103% | SR leukemia 104% | RPMI-8226 leukemia 90.6% | OVCAR-8 ovarian 97.8% | OVCAR-5 ovarian 99.6% | OVCAR-4 ovarian 91.3% | SK-OV-3 ovarian 101% | IGROV1 ovarian 111% | OVCAR-3 ovarian 109% | HS 578T breast 87.9% | NCI/ADR-RES ovarian 97.9%

COc1cc(/C=C2\C(=O)Nc3cc(C)c(O)cc32)cc(OC)c1OC
inactive: SK-MEL-2 melanoma 79.3% | EKVX NSCLC 48.5% | SN12C renal 71.3% | UO-31 renal 43% | TK-10 renal 85% | ACHN renal 68.4% | CAKI-1 renal 15.7% | A498 renal 98.2% | CCRF-CEM leukemia 16.3% | MOLT-4 leukemia 53% | SR leukemia 21.4% | OVCAR-8 ovarian 72.1% | OVCAR-5 ovarian 94.5% | OVCAR-4 ovarian 62.6% | SK-OV-3 ovarian 77.5% | IGROV1 ovarian 47.7% | OVCAR-3 ovarian 35.7% | HS 578T breast 56.6% | NCI/ADR-RES ovarian 51.4%
active: RPMI-8226 leukemia -18.3%

N#CC1C=Cc2c(ccc3ccccc23)N1C(=O)c1ccccc1 (stereo not given)
active: A498 renal -7.88% | SK-OV-3 ovarian 4.99% | OVCAR-3 ovarian -56.5% | HS 578T breast -8.86% | NCI/ADR-RES ovarian -21.8%
inactive: SK-MEL-2 melanoma 40.7% | EKVX NSCLC 17.3% | SN12C renal 39.1% | UO-31 renal 38.2% | TK-10 renal 52.8% | ACHN renal 42.7% | CAKI-1 renal 20.6% | CCRF-CEM leukemia 20.3% | MOLT-4 leukemia 18.9% | SR leukemia 13.9% | RPMI-8226 leukemia 38.1% | OVCAR-8 ovarian 25.7% | OVCAR-5 ovarian 45.4% | OVCAR-4 ovarian 45.2% | IGROV1 ovarian 26%

COc1ccc(C(=O)n2nc(CC(=O)NCc3ccccc3)nc2N)cc1
inactive: SK-MEL-2 melanoma 97.5% | EKVX NSCLC 113% | SN12C renal 92.5% | UO-31 renal 82.9% | TK-10 renal 103% | ACHN renal 117% | CAKI-1 renal 110% | A498 renal 110% | CCRF-CEM leukemia 104% | MOLT-4 leukemia 89.8% | SR leukemia 93.6% | RPMI-8226 leukemia 117% | OVCAR-8 ovarian 115% | OVCAR-5 ovarian 113% | OVCAR-4 ovarian 105% | SK-OV-3 ovarian 107% | IGROV1 ovarian 93.7% | OVCAR-3 ovarian 118% | HS 578T breast 103% | NCI/ADR-RES ovarian 112%

COC1OC2COC(c3ccccc3)OC2C(=O)C1NC(=O)c1ccccc1 (stereo not given)
inactive: SK-MEL-2 melanoma 94% | EKVX NSCLC 79.5% | SN12C renal 96.7% | UO-31 renal 72.5% | TK-10 renal 108% | ACHN renal 98.9% | CAKI-1 renal 88.9% | A498 renal 116% | CCRF-CEM leukemia 97.7% | MOLT-4 leukemia 110% | SR leukemia 122% | RPMI-8226 leukemia 97.3% | OVCAR-8 ovarian 101% | OVCAR-5 ovarian 93.7% | OVCAR-4 ovarian 103% | SK-OV-3 ovarian 105% | IGROV1 ovarian 114% | OVCAR-3 ovarian 99.8% | HS 578T breast 96.6% | NCI/ADR-RES ovarian 103%

CCOC(=O)c1c(Cl)c2c(n1Cc1cccc(OC)c1)-c1oncc1CC2
active: UO-31 renal -1.88% | CAKI-1 renal 7.94% | A498 renal 1.89% | SR leukemia 8.61% | OVCAR-3 ovarian -34.9% | HS 578T breast -11.2% | NCI/ADR-RES ovarian 1.8%
inactive: SK-MEL-2 melanoma 27.8% | EKVX NSCLC 56.4% | SN12C renal 42.7% | TK-10 renal 54.7% | ACHN renal 44.8% | CCRF-CEM leukemia 15.8% | MOLT-4 leukemia 25.9% | RPMI-8226 leukemia 35.4% | OVCAR-8 ovarian 37.4% | OVCAR-5 ovarian 74.3% | OVCAR-4 ovarian 56.7% | SK-OV-3 ovarian 17.2% | IGROV1 ovarian 23.5%

COc1cc(/C=C/C(=O)c2cc(-c3ccccc3)ccc2O)cc(OC)c1OC
active: CCRF-CEM leukemia 8.52%
inactive: SK-MEL-2 melanoma 77.2% | EKVX NSCLC 54% | SN12C renal 76.2% | UO-31 renal 53.4% | TK-10 renal 105% | ACHN renal 77.3% | CAKI-1 renal 61.6% | A498 renal 74.3% | MOLT-4 leukemia 28% | SR leukemia 43.4% | RPMI-8226 leukemia 12.3% | OVCAR-8 ovarian 60.8% | OVCAR-5 ovarian 93.1% | OVCAR-4 ovarian 68% | SK-OV-3 ovarian 71.3% | IGROV1 ovarian 83% | OVCAR-3 ovarian 77.2% | HS 578T breast 82.3% | NCI/ADR-RES ovarian 69.4%

Cc1cn(C(=O)/C(Cl)=C(/Cl)C(=O)O)c2ccccc12
inactive: SK-MEL-2 melanoma 105% | EKVX NSCLC 81.7% | SN12C renal 97.6% | UO-31 renal 59.1% | TK-10 renal 127% | ACHN renal 97.8% | CAKI-1 renal 97.9% | A498 renal 124% | CCRF-CEM leukemia 37.2% | MOLT-4 leukemia 103% | SR leukemia 101% | RPMI-8226 leukemia 82.4% | OVCAR-8 ovarian 110% | OVCAR-5 ovarian 103% | OVCAR-4 ovarian 101% | SK-OV-3 ovarian 95.8% | IGROV1 ovarian 66.1% | OVCAR-3 ovarian 104% | HS 578T breast 97.8% | NCI/ADR-RES ovarian 104%

N#C/C(=C\N1C(=O)/C(=C/c2cccc([N+](=O)[O-])c2)SC1=S)c1nc2ccccc2s1
inactive: SK-MEL-2 melanoma 73.1% | EKVX NSCLC 81% | SN12C renal 94.9% | UO-31 renal 56.3% | TK-10 renal 120% | ACHN renal 81.5% | CAKI-1 renal 85.2% | A498 renal 71.8% | CCRF-CEM leukemia 85.9% | MOLT-4 leukemia 87% | SR leukemia 73.4% | RPMI-8226 leukemia 60.4% | OVCAR-8 ovarian 94.7% | OVCAR-5 ovarian 102% | OVCAR-4 ovarian 61.4% | SK-OV-3 ovarian 77.7% | IGROV1 ovarian 83.7% | OVCAR-3 ovarian 90.4% | HS 578T breast 95.9% | NCI/ADR-RES ovarian 94.1%

Cc1ccc(S(=O)(=O)Oc2ccccc2-c2ccccc2)cc1
active: A498 renal 6.79% | SR leukemia 8.73% | OVCAR-3 ovarian -28.1% | HS 578T breast -21.5% | NCI/ADR-RES ovarian -7.58%
inactive: SK-MEL-2 melanoma 28.8% | EKVX NSCLC 46% | SN12C renal 39.2% | UO-31 renal 22.5% | TK-10 renal 45.5% | ACHN renal 44.2% | CAKI-1 renal 14% | CCRF-CEM leukemia 18% | MOLT-4 leukemia 20.7% | RPMI-8226 leukemia 34.4% | OVCAR-8 ovarian 41.6% | OVCAR-5 ovarian 63.6% | OVCAR-4 ovarian 60.7% | SK-OV-3 ovarian 23% | IGROV1 ovarian 35.6%

COc1ccccc1Cn1cc2c(c1-c1ccccc1)CCc1cnoc1-2
inactive: SK-MEL-2 melanoma 49.2% | EKVX NSCLC 46.3% | SN12C renal 50.2% | UO-31 renal 34.1% | TK-10 renal 81.4% | ACHN renal 49.3% | A498 renal 43.2% | CCRF-CEM leukemia 30.5% | MOLT-4 leukemia 38.8% | SR leukemia 26.3% | RPMI-8226 leukemia 38.8% | OVCAR-8 ovarian 56% | OVCAR-5 ovarian 77.2% | OVCAR-4 ovarian 61.4% | SK-OV-3 ovarian 19.1% | IGROV1 ovarian 44.8% | NCI/ADR-RES ovarian 21.3%
active: CAKI-1 renal 4.31% | OVCAR-3 ovarian 6.99% | HS 578T breast 9.97%
